Results as given in the supplement of paper PMC10646978.
± gives the standard deviation.

Legend:
Settings in all cases: modulator concentration 10 µM
[1] = test system: RAW-Dual (murine macrophage reporter line); experiment: NF-kB reporter (SEAP) activity fold change vs agonist alone; higher = enhanced NF-kB activity
In short: (§1)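 RAW-Dual murine macrophage reporter cells were plated at 50 000 per well in 384-well plates, pin-transferred compound to 10 μM final, and pre-incubated for 1 hour at 37 °C before a PRR agonist was added and the cells incubated overnight. NF-κB activity was read from supernatant SEAP with QUANTI-Blue at 620 nm absorbance, and IRF activity from Lucia luciferase with QUANTI-Luc by luminescence. Each signal was expressed as fold change by dividing by the mean agonist-only control on the same plate. Two replicate plates were averaged, with errors obtained by propagation.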

[2] = test system: RAW-Dual (murine macrophage reporter line); experiment: IRF reporter (Lucia luciferase) activity fold change vs agonist alone; higher = enhanced IRF activity
In short: as §1

[3] = test system: RAW-Dual (murine macrophage reporter line); experiment: viability score (confluency relative to resting cells, overnight) (fraction); higher = more viable, active = viable (0.7 or more)
In short: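 Compound was added at a final 10 μM to RAW-Dual macrophages in 384-well plates and left overnight. Confluency was imaged with IncuCyte, and two masks were generated in IncuCyte software over all imaged wells. Each viability score is confluency relative to resting cells, and a compound met the cutoff only when both masks were above 70% of resting cells.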

[4] = agonist: CpG ODN 1826 0.5 ug/mL

Structure (SMILES)	NF-kB reporter [1, 4]	NF-kB reporter ([1]; agonist: LPS 0.1 ug/mL)	NF-kB reporter ([1]; agonist: MPLA […])	IRF reporter ([2]; agonist: 3'3'-cGAMP 10 ug/mL)	IRF reporter ([2]; agonist: LPS 0.1 ug/mL)	IRF reporter ([2]; agonist: MPLA […])	viability score [3]
C[C@@H]1COC(Nc2ccc3ncnc(Nc4ccc(OCc5nccs5)c(Cl)c4)c3c2)=N1	0.381 ± 0.07	0.881 ± 0.17	0.84 ± 0.065	0.186 ± 0.023	0.833 ± 0.2	1.27 ± 0.23	0.595 (inactive)
O=C(O)CCCN1CCC(O[C@@H](c2ccc(Cl)cc2)c2ccccn2)CC1.O=S(=O)(O)c1ccccc1	1.37 ± 0.19	1.24 ± 0.3	0.988 ± 0.059	0.995 ± 0.046	1.18 ± 0.26	1.09 ± 0.1	0.985 (active)
NC(=O)c1nc(F)cnc1O	1.06 ± 0.25	1.04 ± 0.051	2.37 ± 1.4	0.897 ± 0.031	1.27 ± 0.14	1.39 ± 0.14	1.01 (active)
CC(O)(CNC(=O)CSc1ccc(F)cc1)c1ccc(-c2ccccc2)cc1 (centres undefined)	1.02 ± 0.067	0.973 ± 0.092	0.935 ± 0.038	0.685 ± 0.049	1.11 ± 0.072	0.921 ± 0.1	0.992 (active)
NC(C(=O)O)c1ccccc1F (centres undefined)	0.928 ± 0.11	0.966 ± 0.11	0.994 ± 0.039	0.939 ± 0.056	0.969 ± 0.053	0.81 ± 0.082	1 (active)
CC(=O)N(C1=C(Nc2ccccc2)C(=O)c2ccccc2C1=O)c1ccccc1	2.44 ± 0.19	1.52 ± 0.098	2.64 ± 0.16	2.12 ± 0.063	5.77 ± 0.43	3.69 ± 0.39	0.334 (inactive)
CCOc1ccccc1NC(=O)NCc1sc(-c2ccccc2Cl)nc1C	0.768 ± 0.19	1.07 ± 0.058	0.98 ± 0.072	0.89 ± 0.048	0.926 ± 0.17	0.898 ± 0.11	1 (active)
CC(=O)Nc1cccs1	1.09 ± 0.14	1.06 ± 0.072	0.986 ± 0.035	0.944 ± 0.12	1.07 ± 0.11	1.04 ± 0.078	0.998 (active)
Cc1nonc1OC(C)CNc1ccc([N+](=O)[O-])cc1 (centres undefined)	0.989 ± 0.078	1.01 ± 0.083	1.14 ± 0.089	0.84 ± 0.11	0.995 ± 0.1	0.843 ± 0.15	0.998 (active)
COc1c(Cl)ccc(Cl)c1C(=O)NCc1ccccc1	0.812 ± 0.13	1.01 ± 0.12	1.06 ± 0.11	1.15 ± 0.03	1.25 ± 0.14	1.33 ± 0.25	1 (active)
O=C(Cc1ccc([N+](=O)[O-])cc1)NN=Cc1ccccn1	1.09 ± 0.18	1.07 ± 0.077	1.04 ± 0.04	0.89 ± 0.11	1.05 ± 0.12	1.08 ± 0.14	1 (active)
Cl.Cl.NC1=NN(c2ccc(N)cc2)CC1	0.251 ± 0.043	1 ± 0.084	0.991 ± 0.13	0.763 ± 0.035	1.34 ± 0.28	1.22 ± 0.15	1 (active)
Cl.N=C(N)NCCC[C@H](N)C(=O)O	1.12 ± 0.27	0.995 ± 0.08	1.03 ± 0.081	0.896 ± 0.036	1.38 ± 0.15	1.2 ± 0.23	1.01 (active)
CCc1c(C)c2ccc(OCC(C)=O)c(C)c2oc1=O	0.936 ± 0.21	0.984 ± 0.098	0.938 ± 0.098	0.942 ± 0.068	1.27 ± 0.3	1.2 ± 0.13	0.991 (active)
Cn1nccc1-c1ccc(CNC(=O)c2cc(Br)cs2)cn1	1.02 ± 0.082	0.974 ± 0.078	1.16 ± 0.12	1.03 ± 0.032	1.35 ± 0.17	1.53 ± 0.23	1 (active)
Nc1ccc(OCc2ccccc2)cc1	0.977 ± 0.16	1.01 ± 0.1	0.995 ± 0.12	0.635 ± 0.024	1.03 ± 0.1	1.16 ± 0.17	1.01 (active)
CCCCOC(=O)C1=C(C)NC2=C(C(=O)CCC2)C1c1cccc(C(F)(F)F)c1 (centres undefined)	0.981 ± 0.1	1.01 ± 0.057	0.939 ± 0.058	0.993 ± 0.025	1.56 ± 0.28	1.15 ± 0.17	1.01 (active)
CCOc1ccc(C=Nc2cccc3ncccc23)cc1	0.971 ± 0.084	1.02 ± 0.067	0.958 ± 0.077	0.424 ± 0.019	1.15 ± 0.11	0.979 ± 0.095	1 (active)
O=C(Oc1ccc2oc(=O)sc2c1)c1ccccc1	0.969 ± 0.2	0.917 ± 0.091	0.862 ± 0.1	0.325 ± 0.017	1.26 ± 0.13	1.36 ± 0.22	0.632 (inactive)
CCOC(=O)c1sc(NC(=O)CSc2nc3ccccc3o2)c(C(=O)OCC)c1C	1.01 ± 0.057	1.11 ± 0.09	1.06 ± 0.071	1.04 ± 0.039	1.3 ± 0.096	0.995 ± 0.12	0.981 (active)
CC12CC3CC(C)(C1)CC(N)(C3)C2 [Prestw-978]	0.916 ± 0.073	0.95 ± 0.092	0.996 ± 0.095	1.26 ± 0.045	0.925 ± 0.078	0.844 ± 0.17	0.979 (active)
Oc1ccc2ccccc2c1SSc1c(O)ccc2ccccc12	0.639 ± 0.15	0.993 ± 0.14	1.18 ± 0.15	0.09 ± 0.0053	0.919 ± 0.1	0.908 ± 0.096	0.963 (active)
COc1ccc(C(=O)Nc2nc(C)c(C)s2)cc1OC	0.904 ± 0.093	1.02 ± 0.056	0.994 ± 0.064	0.981 ± 0.024	1.55 ± 0.26	1.16 ± 0.27	1.01 (active)
COc1ccc(NC(=O)CN(c2ccc(C)c(C)c2)S(C)(=O)=O)cc1	0.831 ± 0.068	1.02 ± 0.061	1.07 ± 0.12	0.88 ± 0.046	1.46 ± 0.084	1.53 ± 0.14	0.998 (active)
Cc1ccc2nc(NC(=O)CSc3nc4c(c(=O)n3-c3ccccc3)SCC4)sc2c1	0.845 ± 0.11	0.887 ± 0.1	0.853 ± 0.081	0.662 ± 0.021	1.16 ± 0.14	1.27 ± 0.18	1.02 (active)
O=C(CCn1c(=O)oc2ccccc21)Nc1ccccc1	1.03 ± 0.17	1.22 ± 0.19	0.881 ± 0.08	0.969 ± 0.032	1.16 ± 0.19	1.06 ± 0.13	0.998 (active)
CCn1c(=O)c(-c2ccn[nH]2)cc2c(C)nc(N)nc21	0.877 ± 0.054	1.01 ± 0.093	1.17 ± 0.065	1.01 ± 0.048	1.33 ± 0.23	1.45 ± 0.53	1 (active)
